# Test results taken from PubChem BioAssay (NCI).
# This is part of a sample that, as a whole, favours compounds with a hit. Of some 83,000 tested, about 20% had one in any assay.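 Percent growth is the endpoint: 0 to 100 indicates growth inhibition (40 means 60% inhibition), 0 means no net growth, and negative values indicate cell death.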 Calls of active or inactive are those of the source. Rule for the calls: active = growth percent below 10; inactive = the rest.
# Tested on: DU-145 prostate
# Assay: NCI-60 one-dose screen, 48 h (100 = growth as untreated, 0 = no growth, -100 = all killed)
# Conditions: 10 µM unless noted
row,Structure (SMILES),growth
1,O=c1ccc2nc(C(F)(F)F)nn(-c3ccccc3)c-2c1,40.5% (inactive)
2,O=P(O)(O)OCC1OC(n2cnc3c(NCc4ccccc4)ncnc32)C(O)C1O (stereo not drawn),-50.3% (active)
3,Cc1cc2nc(-c3c(-c4ccc(F)cc4)nc4sccn34)[nH]c2cc1C,94.3% (inactive)
4,CCOC(=O)N1CCN(S(=O)(=O)c2oc(-c3ccc(Cl)cc3)nc2C#N)CC1,103% (inactive)
5,CCCCCCCCn1ccc2cc(NC(=O)Cn3cc(CN4CCN(CC)CC4)nn3)ccc21,90.6% (inactive)
6,CC12CCC(/C(=C/NNc3ccc([N+](=O)[O-])cc3[N+](=O)[O-])C1=O)C2(C)C (stereo not drawn),4.67% (active)
7,COc1ccc(/C(C)=C(\c2ccc(OCCN3CCCCCC3)cc2)c2ccc(OC(=O)c3ccccc3)cc2)cc1,71.8% (inactive)
8,O=C(N/N=C/c1ccc([N+](=O)[O-])cc1)c1ccc2nc(-c3ccc(Cl)cc3)[nH]c2c1,42% (inactive)
9,COc1cc(/C=C\c2cc(/C=C\c3ccc(O)c(OC)c3)n(C(=O)CNc3ccc(Cl)cc3)n2)ccc1O,27.7% (inactive)
10,CN(C)c1ccc(-c2cc(-c3ccc(Nc4nc(Nc5ccc(Cl)cc5)nc(Nc5ccc(Cl)cc5)n4)cc3)nc(N)c2C#N)cc1,95.8% (inactive)
11,Nc1ccc([N+](=O)[O-])cc1N=C/C=C/c1ccccc1,77.4% (inactive)
12,Cc1nc2sc(C(=O)Nc3cccc(Cl)c3)c(N)c2cc1C(O)c1ccccc1 (stereo not drawn),19.7% (inactive)
13,COc1cc(C2=NN(C(C)=O)C(c3ccc(N(C)C)cc3)C2)cc(OC)c1OC (stereo not drawn),103% (inactive)
